The nature of the experiment: compounds binding Alexa647 anti-His antibody – biochemical, small-molecule microarray, 635 nm fluorescence, artefact control for SMM control protein annotation, primary screen (AID 1128).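 Also: score merges feature fluorescence with signal-to-noise for each printed compound spot.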 The settings on record: higher = more signal.
The compound `CC(=O)OC[C@H]1O[C@@H](ON=C[C@@H](C)[C@H](OCc2ccccc2)C(C)C)[C@H](OC(C)=O)[C@@H](OC(C)=O)[C@@H]1OC(C)=O` had a composite z-score of 0.133. With `CN1C(=O)C2C=CC(C(O)C(c3ccccc3)c3ccccc3)N(NC(=O)OC(C)(C)C)C2C1=O` (stereo unspecified), the composite z-score worked out at 1.88. `COC(=O)C1=C(C)N(Cc2ccccc2)[C@]23O[C@](C(=O)OC)(C(=O)N2[C@@H]1c1ccccc1)[C@H]1CCOC(=O)[C@H]13` displayed a composite z-score of 0.038. The figure for `C=C(CCCC)C(=O)CC[C@@H](OC(C)=O)c1cccc(OCCO)c1` is 0.936; for `CO[C@@H]1COC(=O)CC=C[C@@H](C)[C@@H]2C=C[C@@H](O)[C@@H](COC(=O)CC=C[C@H]1C)O2` it is 0.235. The figure for `COC(=O)[C@@]1(Cc2ccccc2)[C@H]2c3cc(C(=O)N4CCCC4)n(Cc4ccccn4)c3C[C@H]2CN1C(=O)c1ccccc1` is 1.81; for `CCOC(=O)NN=C1C[C@@H](O)[C@@H](O)[C@@H]2[C@@H]3C(=O)N(C(C)(C)C)C(=O)[C@@H]3CC[C@@H]12` it is -0.889; for `C=CCN1C(=O)[C@]2(O[C@H](CCn3cc(CCO)nn3)[C@@H]([Si](C)(C)c3ccc(OC)cc3)[C@@H]2C)c2cc(N3CCOC3=O)ccc21` it is 0.766. In the case of `CCOc1ccc(N2C(=O)/C(=C/C=C/c3ccccc3OC)S(=O)(=O)C2c2cccc([N+](=O)[O-])c2)cc1` (stereo unspecified), the composite z-score is -0.359. With `O[C@@H](Cc1ccccc1)[C@H]1C2C=CCCC(c3ccccc3)=C2CN1Cc1cccc(Cl)c1` (stereo partly specified), the composite z-score stood at 0.607. The figure for `CO[C@H]1O[C@H](CO)[C@@H](OC(=O)Nc2ccc(C#N)cc2)[C@H](OC(=O)c2cc3ccccc3[nH]2)[C@H]1OC(=O)c1cc2ccccc2[nH]1` is 2.87. As to `Cc1ccc(S(=O)(=O)N[C@@H]2COC(=O)[C@H](C)COC(=O)CC=C[C@H]2C)cc1`, the composite z-score is -0.419. In the case of `C=CC[C@@H]1C=C[C@H](ON=C2c3cc(OC)ccc3O[C@H](c3cccc(OC)c3)[C@H]2O)[C@@H](CO)O1`, the composite z-score is -0.738.

As for `C=CCC(OC(C)=O)[C@@H]1[C@@H](N(Cc2cc3ccccc3o2)C(=O)Cc2ccc(F)cc2)c2cc(OCCCO)ccc2N1C(=O)Cc1ccc(OC)cc1` (stereo partly specified), the composite z-score is -0.419. Turning to `CCOC(=O)[C@H](CC(C)C)NC(=O)CCC1CC(OC(=O)NCCc2ccc(F)cc2)CC2(CCCC(COC(=O)NCc3ccccc3)O2)O1` (stereo partly specified), the composite z-score amounted to 0.49. The figure for `O=C1[C@H]2[C@H]3[C@H](O)[C@H](O)CC(=NOC[C@@H](O)COCc4ccco4)[C@H]3CC[C@H]2C(=O)N1Cc1ccc2c(c1)OCO2` is 0.729; for `CC(CCC(=O)OC[C@H]1O[C@H](C#Cc2ccccc2)C=C[C@@H]1Oc1ccc(C)cc1)=NOC[C@@H](O)[C@H]1O[C@@H]2OC(C)(C)O[C@@H]2[C@H]1O` it is 0.418; for `CC(C)(C)N1CC=CC23O[C@@H]4C=CCCOC(=O)C4[C@H]2C(=O)N(CCCCCO)[C@@H]3C1=O` (stereo partly specified) it is 0.373. The figure for `CCc1cc2c(nc1CC)CCN(CCC(C)=NO[C@@H](C)c1cc(-c3c(C)cc(C)cc3C)no1)C2` is 0.0635; for `CC(C)CON=C1C[C@@H](O)[C@@H](O)[C@@H]2[C@@H]3C(=O)N(Cc4ccccc4)C(=O)[C@@H]3CC[C@@H]12` it is 0.705; for `COCCCNC(=O)[C@@]1(C)c2ccccc2C(=O)N(Cc2ccc(OC(F)(F)F)cc2)[C@H]1c1ccc(CO)cc1` it is -0.95. Turning to `O=C1C2=CC[C@H]3C(=O)N(Cc4ccc5c(c4)OCO5)C(=O)[C@H]3[C@H]2[C@H](O)[C@@H]2O[C@H]12`, the composite z-score worked out at 1.06. For `COc1ccc(O[C@H]2C=C[C@@H](c3ccccc3)O[C@@H]2COC(=O)CCC(C)=NOC(C)CN2CCCCc3nc(C)c(C)cc32)cc1` (stereo partly specified), the composite z-score was found to be 4.16. The figure for `CC(CCN1CCCCc2nc(C)c(C)cc21)=NOC(C)CN1CCCCc2nc(C)c(C)cc21` (stereo unspecified) is 2.37. Consider `O=C1[C@H]2[C@H]3[C@H](O)[C@H](O)CC(=NOCc4ccccc4)[C@@H]3CC[C@H]2C(=O)N1C1CCCCC1`, for which the composite z-score is 0.157. The figure for `COc1ccc([Si](C)(C)[C@@H]2[C@@H](CCO)O[C@]3(C(=O)N(Cc4ccc(NC(C)=O)cc4)c4ccccc43)[C@H]2C)cc1` is 1.92; for `Cc1cc2c(c(=O)o1)[C@H](O)[C@H]1O[C@H]1C2=O` it is -0.633; for `O=C1[C@H]2[C@H]3[C@H](O)[C@H](O)CC(=NOC[C@@H](O)COCc4ccco4)[C@H]3CC[C@H]2C(=O)N1C1CCCCC1` it is -0.0844. As to `[N-]=[N+]=Nc1ccccc1C[C@@]1(C(N)=O)N=C(c2ccc(OCCCO)cc2)O[C@@H]1c1ccccc1`, the composite z-score amounted to 0.42. `CCOC(=O)NN=C1C[C@@H](O)[C@@H](O)[C@@H]2[C@@H]3C(=O)N(CC)C(=O)[C@@H]3CC[C@@H]12` showed a composite z-score of 0.249. With `CC(C)NC(=O)[C@@]1(c2ccc([N+](=O)[O-])cc2)CC(=O)N(CC23CC4CC(CC(C4)C2)C3)[C@@H]1c1ccc(CO)cc1I`, the composite z-score amounted to 0.0833. The figure for `COC(=O)C1(C)C=C2C(=C(c3ccccc3)C(=O)C2C)CN1` (stereo unspecified) is 1.57; for `O=C1[C@H]2[C@H]3[C@H](O)[C@H](O)CC(=NO[C@@H]4O[C@H](CO)[C@@H](O)[C@H](O)[C@H]4O)[C@@H]3CC[C@H]2C(=O)N1Cc1ccccc1` it is -0.58. The figure for `CCOC(=O)CCN1C(=O)[C@H]2[C@H]3[C@H](O)C=CC(=O)[C@@H]3CC[C@H]2C1=O` is 0.147; for `Cc1cc2c(nc1C)CCCN2CC(C)ON=C1[C@H]2CCn3c(=O)n(-c4ccccc4)c(=O)n3[C@H]2[C@H](O)[C@@H]2O[C@H]12` (stereo partly specified) it is -0.674. As for `CCCCc1nc2c(c3c1C[C@H](C)OC3)CN(CCC(C)C)CC2`, the composite z-score turned out to be 0.965.

For the origin of these results see PubChem BioAssay.
